Laboratory results taken from PubChem BioAssay AID777 (Sanford-Burnham Center for Chemical Genomics, 2007).
Out of some 96,000 compounds screened, about 19,000 (20%) were called active. Only a sample is shown. A number with no mark means an inactive call.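 The calls were made as follows: active = blocking of liver enzyme CYP2C9 beyond about 50% at 5 µM (limit read from the data); inactive = the rest.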

target: Cytochrome P450 2C9 (Homo sapiens) (UniProt P11712); assay: blockers of cytochrome P450 2C9 activity – biochemical, luminescence, ADME assay, primary screen (AID 777); settings: CYP2C9 Supersomes, luciferin-H conversion, at 5 µM, stronger effect = higher value
Sequence (P11712 whole entry, looked up): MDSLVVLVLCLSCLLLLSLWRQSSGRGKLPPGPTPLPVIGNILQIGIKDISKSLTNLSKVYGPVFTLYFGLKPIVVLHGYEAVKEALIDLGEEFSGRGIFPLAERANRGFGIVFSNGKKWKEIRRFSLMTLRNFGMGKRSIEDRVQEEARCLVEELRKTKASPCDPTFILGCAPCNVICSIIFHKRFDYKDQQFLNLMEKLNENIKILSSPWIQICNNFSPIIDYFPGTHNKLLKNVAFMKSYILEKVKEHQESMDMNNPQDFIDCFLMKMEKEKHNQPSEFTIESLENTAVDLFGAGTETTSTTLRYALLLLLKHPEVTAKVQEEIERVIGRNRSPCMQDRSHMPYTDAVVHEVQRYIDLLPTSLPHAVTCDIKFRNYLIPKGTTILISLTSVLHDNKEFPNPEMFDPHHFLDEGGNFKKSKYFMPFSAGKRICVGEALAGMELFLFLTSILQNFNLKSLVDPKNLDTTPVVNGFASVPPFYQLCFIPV

Row | SMILES | inhibition
1 | O=C1CCCc2c1[nH]c1ccc(Br)cc21 | 19.2%
2 | CN1CCN(CCCNC(=O)c2cc3c(=O)oc4ccccc4c3s2)CC1 | -15.9%
3 | CCOC(=O)Cn1c(=O)oc2cc(S(=O)(=O)NCC3CCCO3)ccc21 (stereo unspecified) | 11.7%
4 | COC(=O)CSc1nc(C2CC2)nc2ccccc12 | 48%
5 | CCN1CCC(=NNC(=O)c2ccc(C)c([N+](=O)[O-])c2)CC1 | 7.3%
6 | CCCCN1C(=O)CC(N2CCOCC2)C1=O (stereo unspecified) | 1.5%
7 | O=C(NCCN1C(=O)C2C3C=CC(C3)C2C1=O)Nc1ccccn1 (stereo unspecified) | -16.2%
8 | CC(NC(=O)c1ccco1)C(=O)Nc1nc(-c2ccccn2)cs1 (stereo unspecified) | 9.7%
9 | Cc1ccc2c(c1)c1ncnc(N3CCc4ccccc4C3)c1n2C | 73% (active)
10 | C=CCOc1c2ccc(C(=O)N(CC)c3ccc(OC)cc3)cc2nn1C | 47.3%
11 | O=[N+]([O-])c1cccc(-c2nnc3c4ccccc4c4ccccc4n23)c1 | 11.9%
12 | CCOC(=O)N1CCN(C(=O)c2cc3c(-c4ccc(Cl)cc4)nn(C)c3s2)CC1 | 25.5%
13 | CCOC(=O)N1CCN(C(=O)c2ccc(CN(c3ccc(C)c(C)c3)S(C)(=O)=O)cc2)CC1 | 71.2% (active)
14 | O=C(CSc1ccccc1)Nc1ccc(NC(=O)c2ccco2)cc1 | 42.7%
15 | COc1cccc(C(=O)Nc2ccc(N3CCCC3)cc2)c1 | 11.9%
16 | COc1cc(/C=N/Nc2nn3cnnc3c3ccccc23)cc(OC)c1OC | 25.9%
17 | C=CCN(C(=O)Nc1ccc2oc(C)nc2c1)c1ccccc1 | 22.8%
18 | COc1ccc(CCNC(=O)c2cc3sccc3n2C)cc1OC | 26.8%
19 | O=C(NC(c1ccccc1)c1ccccc1)N1CCN(CCO)CC1 | 4%
20 | Cc1noc(C)c1C(=O)N(CC(=O)NC1CCCC1)Cc1ccccc1F | 26.2%
21 | CC(=O)NS(=O)(=O)c1ccc(NC(=S)NC(=O)C(C)(C)C)cc1 | -22.1%
22 | CCC(=O)N1c2ccc(S(=O)(=O)CCC(=O)N3CCN(c4ccccc4)CC3)cc2CC1C (stereo unspecified) | 49%
23 | O=C(NC1CCC(O)CC1)c1ccc(S(=O)(=O)NCc2ccco2)cc1 (stereo unspecified) | 5%
24 | CSc1ccccc1NC(=O)c1cc(C2CC2)on1 | -144%

Row | SMILES | inhibition
25 | Cc1cccc(-n2nc3c(c2NC(=O)c2ccc(Br)o2)CSC3)c1C | 72.3% (active)
26 | CCn1nnc(NC(=O)c2c(OC)cccc2OC)n1 | -11.4%
27 | Cc1ccc2oc(=O)c3cnn(CC(=O)N(Cc4ccco4)C4CCCCC4)c3c2c1 | 19.5%
28 | CCn1c(CSc2nncn2-c2ccc(OC)cc2)nc2cc(S(=O)(=O)N(C)C)ccc21 | 50.1% (active)
29 | CN(c1nc2ccccc2n2c(-c3ccco3)nnc12)S(=O)(=O)c1ccccc1 | 15.3%
30 | COc1ccc(N2C(=O)CCC(C(=O)N(C)C3CCCCC3)C2c2ccc(OC)c(OC)c2)cc1 (stereo unspecified) | 10.7%
31 | O=c1c(F)cn(C2CCCO2)c(=O)n1Cc1ccccc1Cl (stereo unspecified) | 15.2%
32 | Nc1nonc1-c1noc(-c2ccc(Br)o2)n1 | 2.6%
33 | Cc1ccc(C(=O)Nc2nnc(-c3cccs3)s2)cc1C | 2%
34 | O=C(CSc1nnc(-c2ccoc2)o1)N1CCOCC1 | -12.9%
35 | Cc1nc2ccccc2cc1O | -22.9%
36 | Cc1cc(C)c2nc(NC(=O)C3CCCO3)sc2c1 (stereo unspecified) | 28.3%
37 | C/C(CC(O)(/C=N/O)c1ccccc1)=N\O (stereo unspecified) | -33%
38 | Cc1ccc2nc(Nc3ccccc3O)nc(-c3ccccc3)c2c1 | 13.8%
39 | O=C1OC(c2ccc(Cl)cc2)=N/C1=C\c1cccnc1 | 18.2%
40 | O=C1CCCCC(=O)c2ccccc2N1 | 14.5%
41 | CC1=NC2(CCCc3c2no[n+]3[O-])N(O)C1(C)C (stereo unspecified) | 11.5%
42 | Nc1c(-c2ccc(F)cc2)cnn1C1CCS(=O)(=O)C1 (stereo unspecified) | -14.9%
43 | COC(=O)c1ccccc1NC(=O)CN(Cc1ccc(Cl)cc1)S(C)(=O)=O | 55.5% (active)
44 | COc1ccc(-c2csc3nc(-c4ccccc4F)oc(=O)c23)cc1OC | -1.8%
45 | CCC(O)CNc1nc(-n2nc(C)cc2C)nc2sc3c(c12)CC(C)(C)OC3 (stereo unspecified) | 19.9%
46 | CC(NC(=O)c1cc(-c2ccccc2)on1)c1ccccc1 (stereo unspecified) | -23.7%
47 | O=C(C(c1ccccc1)c1ccccc1)N1CCN(CC(O)COc2ccccc2)CC1 (stereo unspecified) | 65.6% (active)
48 | Cc1nc2c(c(=O)n1Cc1ccco1)c1nc3ccccc3nc1n2Cc1ccccc1 | 61.7% (active)

Row | SMILES | inhibition
49 | Cc1ccc(C(=O)Nc2ccc3c(c2)OCO3)cc1S(=O)(=O)N1CCCCC1 | 93.3% (active)
50 | CCCNC(=O)N1CCN(C(=O)NCCC)CC1 | 2.7%
51 | O=C(Nc1ccc(Cl)cc1)c1cc2nc(C3CC3)cc(C(F)(F)F)n2n1 | -1.8%
52 | N#C/C(=C1/CCCN1)c1ccccn1 | 7.3%
53 | CCCS(=O)(=O)C(=C1Nc2ccccc2N1)S(=O)(=O)CCC | 8.7%
54 | O=c1c2c(nc3n1CCCCC3)sc1c(O)cccc12 | 70.6% (active)
55 | O=C(N/N=C\c1cccc(Br)c1)c1ccccc1-n1cccc1 | 66.3% (active)
56 | CSCCC1NC2(C(=O)Nc3ccc(Cl)cc32)[C@@H]2C(=O)N(C3CCCC3)C(=O)[C@H]12 (stereo partly specified) | 76.1% (active)
57 | C=CCNc1nnc(SCC(=O)N2CCCCC2)c2ccccc12 | -25.8%
58 | O=C1NC(c2ccncc2)Nc2sc3c(c21)CCCC3 (stereo unspecified) | 49.1%
59 | O=C1[C@@H]2C(Cc3ccc(O)cc3)NC3(C(=O)Nc4ccc(F)cc43)[C@@H]2C(=O)N1c1ccc(F)cc1 (stereo partly specified) | 50.6% (active)
60 | CC1CCc2c(c3ccccc3[nH]c2=O)O1 (stereo unspecified) | 35%
61 | CCOC(=O)C1CCCCN1Cc1ccc(OC)c(OC)c1OC (stereo unspecified) | 29.7%
62 | Cc1ccc(S(=O)(=O)N/N=C\c2cc3c(cc2[N+](=O)[O-])OCO3)cc1 | -13%
63 | COc1ccc(OC)c(C(=O)CSc2nnc(-c3cccs3)o2)c1 | 54.4% (active)
64 | CC(C)N(C(=O)Cn1c(SCC(=O)N2CCN(c3ccccc3)CC2)nc2ccccc21)C(C)C | 14.3%
65 | NC(=O)COc1ccc2c3c(c(=O)oc2c1)CCCCC3 | -7.4%
66 | COC(=O)Cc1cc(=O)n(-c2nc3ccccc3s2)[nH]1 | 18.5%
67 | CN(C)CC(O)COc1ccc(C(C)(C)c2ccc(OCC(O)CN(C)C)cc2)cc1 (stereo unspecified) | -6.4%
68 | Cn1nc(-c2ccccc2)c(-c2nc(-c3ccc(Cl)cc3)no2)c1Cl | 0.9%
69 | O=S(=O)(NCC1OCCc2ccccc21)c1ccccc1 (stereo unspecified) | 3%
70 | O=C(Nc1ccc(S(=O)(=O)N2CCc3ccccc3C2)cc1)c1ccccc1 | 1.2%
71 | O=C(NCc1ccc2c(c1)OCO2)C1CCCN(S(=O)(=O)c2cccs2)C1 (stereo unspecified) | 92.5% (active)
72 | COc1cc(SC)ccc1C(=O)NCCOc1ccccc1Cl | 28.9%

Row | SMILES | inhibition
73 | Cc1ccc(C2C(C#N)C(C#N)N3CCCN23)cc1 (stereo unspecified) | -8.1%
74 | COc1ccc(CC(=O)c2ccc(O)cc2O)cc1OC | 53.9% (active)
75 | O=C(Nc1cccc(NC(=O)N2CCN(c3ccccc3)CC2)c1)N1CCN(c2ccccc2)CC1 | 54% (active)
76 | c1ccc2cc(OCCN3CCCC3)ccc2c1 | 2.2%
77 | Cn1c(=O)c2c(n(Cc3ccccc3)c1=O)NC(=O)C2CC(=O)N1CCc2ccccc2C1 (stereo unspecified) | -4.4%
78 | Oc1ccccc1/C=N/n1c(-c2cccs2)n[nH]c1=S | 0.5%
79 | COC(=O)/C=C/C(=O)NCc1ccco1 | 1.2%
80 | Cc1ccc2c(c1)N(C(=O)CCC(=O)N1CCc3ccccc3C1)CCO2 | 13.6%
81 | C=CCNC(=O)c1cc2nc(C3CC3)cc(C(F)F)n2n1 | 40%
82 | COc1ccc(C2C(C#N)=C(/N=C/N3CCOCC3)OC3=C2C(=O)CC(C)(C)C3)cc1OC (stereo unspecified) | 69% (active)
83 | Cc1c(Nc2nc3ccccc3nc2NS(=O)(=O)c2cccs2)c(=O)n(-c2ccccc2)n1C | 47.6%
84 | COc1ccccc1C(=O)NN1C(=O)C2C3C=CC(O3)C2C1=O (stereo unspecified) | -18.8%
85 | CCCC(=O)N(CCc1ccccc1)Cc1nc2ccccc2c(=O)[nH]1 | 38.3%
86 | COc1ccc(OCC(=O)NCCc2ccc(S(N)(=O)=O)cc2)cc1 | 41.9%
87 | O=C(Nc1ccc2ccccc2c1)Nc1ccc2snnc2c1 | 19.3%
88 | CC(=O)c1cccc(NC(=O)N2CCCC2C(=O)NCCc2ccccc2)c1 (stereo unspecified) | -8.8%
89 | C=C(C)COc1ccc(-c2n[nH]c(C)c2-c2ccccc2)c(O)c1 | 26.2%
90 | O=C(Nc1ccc(-c2nnc(-c3ccccc3)o2)cc1)C1CCCO1 (stereo unspecified) | -11.1%
91 | CCn1c(SCC(=O)c2ccc3ccccc3c2)nnc1-c1cccs1 | 3.9%
92 | CC1Cc2ccccc2N1CC(=O)Nc1ccc2c(c1)OC(F)(F)O2 (stereo unspecified) | 71.6% (active)
93 | Cc1ccc2nc(S(=O)(=O)O)[nH]c2c1 | -11.8%
94 | CC(=O)c1cc2c(cc1N)OCO2 | 3.4%
95 | COc1ccc(CCNC(=O)c2ccc3c(c2)NC(=O)C(N2CCOCC2)S3)cc1OC (stereo unspecified) | 50.1% (active)
96 | Cc1ccc(CNC(=O)COc2ccc(S(=O)(=O)NC(C)C)cc2)cc1 | 52.7% (active)
